Results taken from PubChem BioAssay (NCATS).
Results filed as inconclusive are left out. Where a call stands in place of a potency, no number is given. The source made the active and inactive calls. The call rests on the fitted dose curve; in most records, active means well fitted inhibition curve with a large enough effect; inconclusive means small, poorly fitted or top-dose-only effect; inactive means no such curve, though single readings can be large or run the other way.
Potency means the concentration at half of the fitted maximal effect.

The compounds below were run against Retinaldehyde dehydrogenase 3 (Homo sapiens) (UniProt P47895) (assay: qHTS for Inhibitors of the Aldehyde Dehydrogenase Family (ALDH1A3) Confirmatory screens (AID 2061311; further: nearly all actives have a fitted effect of over 60% in size)). Conditions: ALDH inhibition qHTS; series mostly up to 46 µM.
`Cc1ccnc(NCc2ccc(O)c3ncccc23)c1` was tested, and the Potency was 7.12 µM (active). In the case of `CC(=O)Nc1sc2c(c1-c1cc3ccccc3o1)CCNC2`, the Potency is reported as 11.3 µM (active). For `Oc1ccc(Nc2ccccc2F)c2cccnc12`, the Potency was 7.98 µM (active). In the case of `Cc1ccnc(NC(=S)N2CCN(c3ccc(O)cc3)CC2)c1`, the Potency is reported as 12.7 µM (active). With `Cc1csc(CNc2ncnc3cc(-c4ccc5c(c4)OCO5)ccc23)n1` the Potency was 7.94 µM (active). With `CCc1noc(-c2cccn3c(CNC(=O)COc4ccc(F)cc4)nnc23)n1` the Potency was 7.08 µM (active).

The compounds below were run against Retinal dehydrogenase 2 (Homo sapiens) (UniProt O94788) (assay: qHTS for Inhibitors of the Aldehyde Dehydrogenase Family (ALDH1A2) Confirmation screens (AID 2061314; further: nearly all actives have a fitted effect of over 65% in size)). Conditions: ALDH1A2 enzyme inhibition qHTS confirmation; series mostly up to 45.9 µM.
In the case of `COc1ccc(N(C)C(=O)c2cn(C)c(=O)c3cc(OC)c(OC)cc23)cc1`, the Potency is reported as “inactive”. `COCC1CN(Cc2ccc(C(F)(F)F)cc2)CC12CCNCC2` (configuration not stated) was tested, and the Potency was “inactive”. In the case of `COc1ccc(-c2nc(CNS(=O)(=O)c3cccc(F)c3)cs2)cc1`, the Potency is reported as 5.76 µM (active). `Cc1ccc(S(=O)(=O)N2CCCC(Cn3cnc4cccnc43)C2)cc1C` (configuration not stated) was tested, and the Potency was “inactive”. With `Cc1ccc(-c2nnc3ccccc3c2C(=O)Nc2cccc(C(F)(F)F)c2)cc1` the Potency was “inactive”. In the case of `Cc1nn2c(=O)cc(COC(=O)c3ccc(F)cc3)nc2s1`, the Potency is reported as “inactive”. In the case of `CCc1nn2c(=O)c(S(=O)(=O)Nc3ccc(C(C)C)cc3)c(C)nc2s1`, the Potency is reported as “inactive”. With `COC(=O)c1cc(C)nc2c1c(=O)nc(SCc1ccccc1Cl)n2C1CC1` the Potency was “inactive”. In the case of `Cc1ccc(-n2c(SCc3ccccc3C)nc3[nH]ncc3c2=O)cc1C`, the Potency is reported as “inactive”. `COc1cc(-c2noc(-c3ccc(NC4CCCCC4)c([N+](=O)[O-])c3)n2)cc(OC)c1OC` was tested, and the Potency was “inactive”. In the case of `CC(C)NS(=O)(=O)c1ccc(OCC(=O)N2CCN(c3cccc(Cl)c3)CC2)cc1`, the Potency is reported as “inactive”. In the case of `COc1ccc(-c2nnc(SCC(=O)Nc3cccc(C(F)(F)F)c3)nc2-c2ccc(OC)cc2)cc1`, the Potency is reported as “inactive”. With `COc1ccc(S(=O)(=O)NCC(c2ccco2)N2CCOCC2)cc1C` (configuration not stated) the Potency was “inactive”. For `COc1cncc(Nc2cnc3ccc(-c4ccc(F)cc4)nn23)c1`, the Potency was “inactive”. With `Cn1c(=O)n([C@H]2CCCN(C(=O)c3cccnc3)C2)c2ncccc21` the Potency was “inactive”. In the case of `COc1ccc(-c2ccc(C(=O)Nc3cccc(C(F)(F)F)c3)cc2)nn1`, the Potency is reported as “inactive”. In the case of `COC(=O)c1ccccc1NC(=O)CSc1nc(-c2ccccc2)cc(C(F)(F)F)n1`, the Potency is reported as “inactive”. For `CCCc1cnc2c(c1SCC(=O)N(C)c1ccccc1)c(=O)n(C)c(=O)n2C`, the Potency was “inactive”. With `COc1ccc(NC(=O)CCc2c(C)nc3c(c2C)c(=O)n(C)c(=O)n3C)cc1OC` the Potency was “inactive”. With `COc1ccc(S(=O)(=O)NCC(c2ccc(N(C)C)cc2)N2CCOCC2)cc1` (configuration not stated) the Potency was “inactive”. For `COc1ccc(CN2CC(O)CN([S+](=O)([O-])c3ccc(F)cc3)CC2=O)cc1` (configuration not stated), the Potency was “inactive”. `COc1ccc(S(=O)(=O)c2c(C(=O)c3ccc(C)c(C)c3)cnc3ccc(C)cc23)cc1` was tested, and the Potency was “inactive”. With `COC(=O)CSc1ccc2nnc(CCNS(=O)(=O)c3ccccc3)n2n1` the Potency was “inactive”. With `O=C(COc1ccccc1-c1nc(-c2ccccc2)no1)Nc1cccc([N+](=O)[O-])c1` the Potency was “inactive”. For `CNC(=O)[C@H]1C[C@H](Oc2cccnc2)CN1C(=O)Cc1ccccc1`, the Potency was “inactive”. `COc1ccc(S(=O)(=O)N2CCCCC2)cc1C(=O)Nc1cccc(C(F)(F)F)c1` was tested, and the Potency was “inactive”. For `CN(C)C(=O)CN1C(=O)CO[C@H](c2ccc(NS(=O)(=O)c3cccc(F)c3)cc2)[C@H]1CO`, the Potency was “inactive”. In the case of `COc1ccc(S(=O)(=O)N2CCOC[C@H](Oc3ccc(C(F)(F)F)cc3)C2)cc1`, the Potency is reported as “inactive”. In the case of `COc1ccccc1CCNc1ncnc2c1nnn2C`, the Potency is reported as “inactive”. With `CCc1cnc2c(c1SCc1ccccc1C)c(=O)n(C)c(=O)n2C` the Potency was “inactive”. `CCN(CC)CCNC(=O)CN1C(=O)COc2ccc(S(=O)(=O)N3CCOCC3)cc21` was tested, and the Potency was “inactive”. In the case of `O=C(O)C1(Oc2ccc(Cl)cc2)CCN(c2cnccn2)CC1`, the Potency is reported as “inactive”.

Each compound was assayed against Retinaldehyde dehydrogenase 3 (Homo sapiens) (UniProt P47895) (assay: qHTS for Inhibitors of the Aldehyde Dehydrogenase Family (ALDH1A3) Primary screen (AID 2061315)). Conditions: ALDH inhibition qHTS; series mostly up to 56 µM.
In the case of `Oc1ccc(Nc2ccccc2F)c2cccnc12`, the Potency is reported as 1.26 µM (active). In the case of `Cc1csc(CNc2ncnc3cc(-c4ccc5c(c4)OCO5)ccc23)n1`, the Potency is reported as “inactive”. With `C=CC(=O)N1CCC[C@@H](n2nc(-c3cccc(C(=O)Nc4ccc(C(C)C)c(C)c4)c3)c3c(N)ncnc32)C1` the Potency was “inactive”.

What follows are compounds tested against Aldehyde dehydrogenase 1A1 (Homo sapiens) (UniProt P00352) (assay: qHTS for Inhibitors of the Aldehyde Dehydrogenase Family (ALDH1A1) Confirmatory screens (AID 2061316; further: nearly all actives have a fitted effect of over 65% in size)). Conditions: ALDH inhibition qHTS; series mostly up to 47.3 µM.
`Cc1ccnc(NCc2ccc(O)c3ncccc23)c1` was tested, and the Potency was 8.96 µM (active). `CC(=O)Nc1sc2c(c1-c1cc3ccccc3o1)CCNC2` was tested, and the Potency was 8.96 µM (active). With `Oc1ccc(Nc2ccccc2F)c2cccnc12` the Potency was “inactive”. For `Cc1ccnc(NC(=S)N2CCN(c3ccc(O)cc3)CC2)c1`, the Potency was 7.98 µM (active). For `Cc1csc(CNc2ncnc3cc(-c4ccc5c(c4)OCO5)ccc23)n1`, the Potency was 11.3 µM (active). In the case of `CCc1noc(-c2cccn3c(CNC(=O)COc4ccc(F)cc4)nnc23)n1`, the Potency is reported as “inactive”.
